Laboratory results as given in PubChem BioAssay (EPA / NIEHS).
Activity calls are given as the source filed them. The calls were made as follows: active = hit-call score of the fitted dose curve at least 0.9, where 1 is the maximum; inactive = score below 0.9.

read-out: catalase (CAT), CAT (gene 847); test: LTEA_HepaRG_CAT: Life Technologies and Expression Analysis (LTEA) Assay for catalase (CAT) using HepaRG (AID 2283452); settings: mRNA level, 48 h; actives raise or lower the signal;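 as to AC50: TaqMan qRT-PCR signal normalized to ACTB GAPDH and POLR2A housekeeping genes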
Procedure, shortened: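 HepaRG cells in serum-free induction medium, 0.5% DMSO vehicle, exposed 48 h in duplicate over 8 half-log concentrations from 100 uM. CAT mRNA measured by qRT-PCR, normalized to ACTB, GAPDH, POLR2A; bidirectional fit versus DMSO.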

outcome, inactive:
CCOC(=O)O[C@H](C)OC(=O)c1ccc2c(c1)cc(C(=O)NC1CCN(C(C)C)CC1)n2Cc1cc(-c2ccc(Cl)s2)on1, CCCCCc1ccc(N)cc1, CCN(Cc1cccc(S(=O)(=O)O)c1)c1ccc(C(=C2C=CC(=[N+](CC)Cc3cccc(S(=O)(=O)O)c3)C=C2)c2ccccc2S(=O)(=O)[O-])cc1, CCCCCCCCCC(=O)O, CC(O)CC(C)(C)O (stereo unspecified), CCCCCCCCCCCO, O=CCCCC=O, CC[C@@H]1C[C@H](N(Cc2cc(C(F)(F)F)cc(C(F)(F)F)c2)C(C)=O)c2cc(C(F)(F)F)ccc2N1C(=O)OC(C)C

AC50, active:
NCc1cccc(C2CCN(C(=O)c3ccc(C#Cc4ccccc4F)o3)CC2)c1 50 µM, Cc1cc(F)ccc1-c1cc(N2CC[C@@H](O)[C@H]2CO)ncc1N(C)C(=O)C(C)(C)c1cc(C(F)(F)F)cc(C(F)(F)F)c1 11.7 µM, c1ccc(C[n+]2cccc3ccccc32)cc1 31.1 µM, COc1ccc2cc(S(=O)(=O)N[C@H](CC(=O)N[C@H](Cc3ccc(CN4[C@H](C)CCC[C@@H]4C)cc3)C(=O)N(C)C(C)C)c3ccc4c(c3)OCO4)ccc2c1 17.7 µM, COc1cc(C(=O)NC2CCN(C)CC2)ccc1Nc1ncc2c(n1)N(C1CCCC1)CC(F)(F)C(=O)N2C 15.3 µM, Cc1occc1C(=O)Nc1ccc(C(=O)N2CCC(F)(F)/C(=C\C(=O)N3CCC(N4CCCCC4)CC3)c3ccccc32)cc1 31.2 µM

read-out: flavin-containing dimethylaniline monooxygenases 3 (FMO3), FMO3 (gene 2328); test: LTEA_HepaRG_FMO3: Life Technologies and Expression Analysis (LTEA) Assay for flavin-containing dimethylaniline monooxygenases 3 (FMO3) using HepaRG (AID 2283453); settings: mRNA level, 48 h; actives raise or lower the signal;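 as to AC50: differentiated human HepaRG liver cells in serum-free induction medium; FMO3 transcript by TaqMan qRT-PCR normalized to ACTB GAPDH and POLR2A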
Procedure, shortened: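 Eight-point concentration-response in serum-free HepaRG cultures (top 100 uM, 0.5% DMSO, 48 h). Read-out: FMO3 mRNA level normalized to three endogenous control genes, fitted bidirectionally versus vehicle.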

outcome, inactive:
O=C=NCCCCCCN=C=O, O=C(O)c1ccccc1C(=O)OCc1ccccc1, CCOC(=O)O[C@H](C)OC(=O)c1ccc2c(c1)cc(C(=O)NC1CCN(C(C)C)CC1)n2Cc1cc(-c2ccc(Cl)s2)on1, CCCCCc1ccc(N)cc1, CCN(Cc1cccc(S(=O)(=O)O)c1)c1ccc(C(=C2C=CC(=[N+](CC)Cc3cccc(S(=O)(=O)O)c3)C=C2)c2ccccc2S(=O)(=O)[O-])cc1, Cc1ncc(CO)c(CO)c1O, CCCCCCCCCC(=O)O, OCCO, Cc1cccc2ccccc12, CC(O)CC(C)(C)O (stereo unspecified), CCCCCCCCCCCO, c1ccc2ccccc2c1, CCO[Si](CCCNC(N)=O)(OCC)OCC, Cc1ccc(C(C)C)cc1, O=C1O[C@H]([C@@H](O)CO)C(O)=C1O, CCCC(=O)OCCC(C)C, Oc1ccccc1, Cc1cn([C@H]2C[C@H](N=[N+]=[N-])[C@@H](CO)O2)c(=O)[nH]c1=O, O=c1ccc2ccccc2o1, O=CCCCC=O, O=c1[nH]sc2ccccc12

AC50, active:
CCN(Cc1cccnc1)C(=O)c1cccc(Cl)c1[C@]1(C)C(=O)N(Cc2ccc(OC)cc2OC)c2ccc(Cl)cc21 16.6 µM, CN(C)C(=O)C1(N2CCCCC2)CCN(CC[C@@]2(c3ccc(Cl)c(Cl)c3)CN(C(=O)c3ccccc3)CCO2)CC1 13.7 µM, CC1(C)NC(=O)N(c2ccc([N+](=O)[O-])c(C(F)(F)F)c2)C1=O 76.6 µM, NCc1cccc(C2CCN(C(=O)c3ccc(C#Cc4ccccc4F)o3)CC2)c1 82.7 µM, Cc1cc(F)ccc1-c1cc(N2CC[C@@H](O)[C@H]2CO)ncc1N(C)C(=O)C(C)(C)c1cc(C(F)(F)F)cc(C(F)(F)F)c1 21.9 µM, c1ccc(C[n+]2cccc3ccccc32)cc1 32.6 µM, CC/C(=C(/CC)c1ccc(O)cc1)c1ccc(O)cc1 92.4 µM, COc1ccc2cc(S(=O)(=O)N[C@H](CC(=O)N[C@H](Cc3ccc(CN4[C@H](C)CCC[C@@H]4C)cc3)C(=O)N(C)C(C)C)c3ccc4c(c3)OCO4)ccc2c1 17.3 µM, CN(C)c1ccc(C(=C2C=CC(=[N+](C)C)C=C2)c2ccc(N(C)C)cc2)cc1 4.03 µM, COc1cc(C(=O)NC2CCN(C)CC2)ccc1Nc1ncc2c(n1)N(C1CCCC1)CC(F)(F)C(=O)N2C 12.6 µM, Cc1occc1C(=O)Nc1ccc(C(=O)N2CCC(F)(F)/C(=C\C(=O)N3CCC(N4CCCCC4)CC3)c3ccccc32)cc1 44 µM
